From PubChem BioAssay AID651711 (Broad Institute, 2012) come the findings set out here.

Screen size: about 350,000 compounds; about 180 (0.051%) were called active. Many of the other results were omitted from the sample, so actives are more common in it than they were. Values without a mark were called inactive.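 How the source made its calls: active means mean replicate inhibition above about 25%, with every replicate also reaching it (limit read from the data, passing the limit was not always enough); inconclusive means only one of those two criteria met; inactive means neither criterion met.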

For orientation: inhibition means the change of the read-out against control, counted positive when it falls.

The target of this assay is Protein disulfide-isomerase A6 (Homo sapiens) (UniProt Q15084). The assay is described as follows: inhibitors of ERp5-driven insulin aggregation, primary screen, biochemical, turbidity, absorbance 650 nm, single point (AID 651711). Particulars: 90 min, at 9.99 µM, hits give high values.
Sequence of Protein disulfide-isomerase A6 (Homo sapiens) (Q15084 whole entry, looked up): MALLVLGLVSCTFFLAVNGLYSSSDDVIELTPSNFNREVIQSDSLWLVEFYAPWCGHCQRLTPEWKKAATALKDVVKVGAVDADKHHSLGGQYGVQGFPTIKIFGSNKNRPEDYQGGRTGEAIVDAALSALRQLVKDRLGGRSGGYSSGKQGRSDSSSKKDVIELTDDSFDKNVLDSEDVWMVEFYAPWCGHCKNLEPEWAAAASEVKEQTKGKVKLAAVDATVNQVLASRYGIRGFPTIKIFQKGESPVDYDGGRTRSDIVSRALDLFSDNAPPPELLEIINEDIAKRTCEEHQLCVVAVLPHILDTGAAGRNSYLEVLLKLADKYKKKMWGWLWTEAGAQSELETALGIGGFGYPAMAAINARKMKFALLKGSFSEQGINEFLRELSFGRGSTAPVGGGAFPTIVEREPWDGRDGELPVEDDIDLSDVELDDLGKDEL
For `C[C@@H]1CN([C@H](C)CO)C(=O)c2cc(NS(=O)(=O)c3ccc(F)cc3)ccc2O[C@@H]1CN(C)C(=O)Nc1cccc2ccccc12`, the inhibition is 13.7%.

Turning to `O=C(N[C@@H]1C=C[C@@H](CC(=O)N2CCOCC2)O[C@H]1CO)c1ccccn1`, the inhibition is 2.34%.

In the case of `C[C@@H]1CN([C@H](C)CO)C(=O)c2cc(NC(=O)c3ccncc3)ccc2O[C@@H](C)CCCCO[C@@H]1CN(C)CC1CC1`, the inhibition is 3.17%.

In the case of `COc1ccc2c3c(n(C)c2c1)[C@@H](CO)NCC31CCN(CC2CCCC2)CC1`, the inhibition was 1.66%.

Turning to `CO[C@@H]1CN(C)C(=O)c2cc(NC(=O)c3ccccc3F)ccc2OC[C@@H](C)N(CC2CC2)C[C@H]1C`, the inhibition is -2.62%.

As for `COc1ccc(C#Cc2cccc(-c3nc(C(=O)O)cc4c3[C@@H](CCO)N(S(=O)C(C)(C)C)C4)c2)cc1OC` (some centres undefined), the inhibition is -1.96%.

As to `O=C(NCC[C@@H]1CC[C@@H](NS(=O)(=O)c2cccc(F)c2)[C@H](CO)O1)C1CC1`, the inhibition is -3.52%.

On to `COc1ccc(S(=O)(=O)Nc2ccc3c(c2)C(=O)N([C@@H](C)CO)C[C@H](C)[C@H](CN(C)Cc2ccc(C(=O)O)cc2)OCCCC[C@@H](C)O3)cc1`, for which the inhibition is -3.93%.

Regarding `CC(C)NC(=O)N1CC2(C1)[C@H](c1ccccc1)[C@H](CO)N2C(=O)C1CCOCC1`, the inhibition is 0.292%.

`CC(C)NC(=O)N(C)C[C@H]1Oc2c(NC(=O)Nc3ccc(F)cc3)cccc2C(=O)N([C@@H](C)CO)C[C@@H]1C`: the inhibition is 0.87%.

With `CC(=O)Nc1ccc2c(c1)C(=O)N(C)[C@H]1CC[C@@H](CC(=O)NCC3CC3)O[C@H]1CO2`, the inhibition was 39.3% (active).

In the case of `N#C[C@@H]1[C@H](c2ccccc2-c2ccccc2F)[C@@H](CO)N1C(=O)c1ccccn1`, the inhibition is -2.07%.

Turning to `CCCN1C[C@H](C)[C@@H](OC)CN(C)C(=O)c2cc(NS(=O)(=O)CC)ccc2OC[C@H]1C`, the inhibition is -4.64%.

`COCCNC(=O)C[C@@H]1CC[C@H]2[C@H](COc3ccc(NS(=O)(=O)c4ccc(Cl)cc4)cc3C(=O)N2C)O1`: the inhibition was 6.32%.

As to `CC=Cc1ccc2n(c1=O)C[C@H]1[C@H](CO)[C@@H](C(=O)NCC3CC3)N(Cc3nccs3)[C@@H]21` (mixture of isomers), the inhibition was -2.63%.

With `CO[C@H]1CN(C)C(=O)c2cc(NS(=O)(=O)c3ccccc3)ccc2OC[C@@H](C)N(Cc2nccs2)C[C@@H]1C`, the inhibition is 1%.

Regarding `CO[C@@H]1CN(C)C(=O)c2cc(NC(=O)C3CCOCC3)ccc2OC[C@H](C)N(Cc2cccnc2)C[C@H]1C`, the inhibition was 7.73%.

Take `C[C@@H]1CN([C@@H](C)CO)C(=O)CCCn2cc(nn2)CO[C@@H]1CN(C)Cc1ccccc1C(=O)O`: the inhibition was 1.73%.

With `C[C@@H]1CCCCO[C@H](CN(C)S(=O)(=O)c2ccc(Cl)cc2)[C@@H](C)CN([C@H](C)CO)C(=O)c2cc(NC(=O)Nc3ccc4c(c3)OCO4)ccc2O1`, the inhibition was 0.772%.

Regarding `CCCNC(=O)N(C)C[C@H]1Oc2cc(-c3ccncc3)ccc2S(=O)(=O)N([C@H](C)CO)C[C@@H]1C`, the inhibition was 1.24%.

As to `C[C@H](CO)N1C[C@H](C)[C@@H](CN(C)CC2CC2)OCCCC[C@H](C)Oc2ccc(NC(=O)Nc3ccccc3)cc2C1=O`, the inhibition was 2.55%.

On to `C[C@@H]1CN([C@H](C)CO)C(=O)c2cc(-c3ccc(F)cc3)cnc2O[C@@H]1CN(C)C(=O)C1CCC1`, for which the inhibition is 1.7%.

For the compound `O=C(CCN1CCCCC1)NCC[C@H]1CC[C@@H](NC(=O)C2CCOCC2)[C@H](CO)O1`, the inhibition was -1.07%.

As to `O=C(C[C@@H]1CC[C@@H]2[C@H](COC[C@H](O)CN2C(=O)Cc2ccccc2)O1)NC1CCC1`, the inhibition was 9.77%.

As to `C[C@@H]1CN([C@H](C)CO)C(=O)c2cc(NC(=O)CCCN(C)C)ccc2O[C@@H](C)CCCCO[C@@H]1CN(C)Cc1ccncc1`, the inhibition is -3.78%.

Regarding `C[C@@H]1CN([C@@H](C)CO)C(=O)c2cc(NC(=O)Nc3ccccc3)ccc2O[C@H]1CN(C)C(=O)Nc1ccc(F)cc1`, the inhibition is 4.96%.

For `Cc1ccc(S(=O)(=O)Nc2ccc3c(c2)C(=O)N([C@H](C)CO)C[C@H](C)[C@@H](CN(C)S(=O)(=O)c2cccs2)O3)cc1`, the inhibition was 3.96%.

Consider `CN1C(=O)c2cc(NC(=O)C3CCOCC3)ccc2OC[C@H]2O[C@@H](CC(=O)NCC3CCCCC3)CC[C@@H]21`, for which the inhibition was -1.95%.

For `CC(C)NC(=O)Nc1ccc2c(c1)C(=O)N([C@H](C)CO)C[C@@H](C)[C@@H](CN(C)Cc1ccncc1)O2`, the inhibition was -5.48%.

As to `CCN1C(=O)N[C@@H]2C[C@H](C(=O)N3CCCC3)[C@H](C)[C@H](c3ccccc3)C[C@@H]21`, the inhibition is 0.542%.

For `CN(C)C(=O)[C@@H]1[C@@H](CO)[C@@H]2Cn3c(ccc(-c4ccncc4)c3=O)[C@H]1N2C(=O)NC1CCCC1`, the inhibition is -2.64%.

As to `Cc1nc(NC(=O)C(C)(C)C)sc1[N+](=O)[O-]`, the inhibition was 0.0535%.

Turning to `C[C@@H]1CN([C@@H](C)CO)C(=O)c2cccc(NS(=O)(=O)c3ccc(F)cc3)c2O[C@@H]1CN(C)Cc1ccc(C(=O)O)cc1`, the inhibition was 0.602%.

Consider `C[C@@H]1CN([C@@H](C)CO)C(=O)Cc2cc(NC(=O)Cc3cn(C)c4ccccc34)ccc2O[C@H]1CN(C)C(=O)NC1CCCCC1`, for which the inhibition is 5.6%.

For the compound `CCNC(=O)[C@H]1[C@H](CO)[C@H]2Cn3c(ccc(/C=C/c4ccccc4)c3=O)[C@@H]1N2C(=O)C1CCC1`, the inhibition was -5.59%.

Regarding `COc1ccc2c3c(n(C)c2c1)[C@@H](CO)N(C(=O)CN1CCOCC1)CC31CN(C(=O)CC2CC2)C1`, the inhibition was -0.576%.

As to `C[C@@H]1CN([C@H](C)CO)C(=O)Cc2cc(NC(=O)Nc3cccc4ccccc34)ccc2O[C@@H]1CN(C)Cc1ccc(C(F)(F)F)cc1`, the inhibition was 60% (active).

With `COC(=O)CNC(=O)c1ccccc1[N+](=O)[O-]`, the inhibition was -6.79%.

On to `CO[C@H](CN(C)C(=O)c1ccc2c(c1)OCO2)[C@H](C)CN([C@@H](C)CO)S(=O)(=O)c1ccc(Cl)cc1`, for which the inhibition was 3%.

In the case of `COc1ccc(S(=O)(=O)N(C)C[C@H]2Oc3ccc(NC(=O)C4CC4)cc3CC(=O)N([C@@H](C)CO)C[C@@H]2C)cc1`, the inhibition is 2.88%.

In the case of `C/C=C/c1ccc([C@@H]2[C@H](CO)N(C(=O)c3cnccn3)C23CN(C(C)=O)C3)cc1`, the inhibition is -4.61%.

Turning to `Cc1ccc(S(=O)(=O)N(C)C[C@@H]2Oc3ccc(NC(=O)c4ccncc4)cc3CC(=O)N([C@H](C)CO)C[C@H]2C)cc1`, the inhibition is -4.73%.

As to `CC(C)NC(=O)N1[C@H](CNC(=O)CN(C)C)[C@@H](c2ccccc2)[C@@H]1CO`, the inhibition is 6.83%.

On to `COc1ccccc1C#Cc1cnc2c(c1)C(=O)N([C@H](C)CO)C[C@H](C)[C@H](CN(C)S(=O)(=O)c1cn(C)cn1)O2`, for which the inhibition was -2.62%.

With `CO[C@@H]1CN(C)C(=O)c2cc(NC(=O)Nc3cccc(F)c3)ccc2OC[C@H](C)N(C)C[C@@H]1C`, the inhibition is 2.15%.

For `COc1ccc2c3c([nH]c2c1)[C@@H](CO)N(Cc1cc(F)ccc1F)CC31CN(C(=O)C2CCC2)C1`, the inhibition was 0.016%.

As to `C[C@@H]1CN([C@H](C)CO)C(=O)Cc2cc(NC(=O)Cc3cn(C)c4ccccc34)ccc2O[C@@H]1CN(C)Cc1ccc(C(F)(F)F)cc1`, the inhibition was -1.92%.

Regarding `O=C(Cc1cccnc1)N1CC(=O)N2[C@@H](CO)[C@H](c3ccc(C#CC4CC4)cc3)[C@@H]2C1`, the inhibition is 1.76%.

With `COC(=O)[C@@H]1[C@@H](CO)[C@@H]2Cn3c(ccc(-c4ccc(OC)cc4)c3=O)[C@@H]2N1S(C)(=O)=O`, the inhibition was 4.09%.

Regarding `CCCC#Cc1cnc2c(c1)C(=O)N([C@H](C)CO)C[C@@H](C)[C@@H](CN(C)C(=O)C1CCOCC1)O2`, the inhibition was 2.67%.

`CCC(=O)N(C)C[C@@H]1Oc2cc(C#CC(C)(C)O)ccc2S(=O)(=O)N([C@@H](C)CO)C[C@@H]1C`: the inhibition was -4%.

For the compound `COc1ccccc1S(=O)(=O)N1C[C@@H](O)COC[C@H]2O[C@H](CC(=O)O)CC[C@@H]21`, the inhibition is -5.9%.

With `O=C(CN1CCOCC1)N[C@@H]1CC[C@@H](CCNC(=O)C2CCCCC2)O[C@@H]1CO`, the inhibition is 0.632%.

As to `C[C@@H]1CN([C@H](C)CO)C(=O)Cc2cc(NC(=O)Nc3cccc4ccccc34)ccc2O[C@H]1CN(C)C(=O)Nc1ccc2c(c1)OCO2`, the inhibition is -12.4%.

As to `C[C@H](CO)N1C[C@H](C)[C@H](CN(C)CC2CCCCC2)Oc2ccc(NC(=O)CCN3CCOCC3)cc2CC1=O`, the inhibition is 0.283%.

Regarding `CN(C)C(=O)C[C@@H]1C=C[C@H](NC(=O)Nc2cccc(F)c2)[C@H](CO)O1`, the inhibition is 0.18%.

As to `O=C(Cc1ccccn1)NCC[C@H]1CC[C@H](NC(=O)Nc2ccc(F)cc2)[C@@H](CO)O1`, the inhibition was -0.166%.

With `C/C=C/c1ccc([C@H]2[C@@H](CO)N(C(=O)C3CC3)[C@@H]2CNC(=O)NC(C)C)cc1`, the inhibition is -0.982%.

As for `C[C@H]1CN([C@@H](C)CO)S(=O)(=O)c2ccc(C#CCN(C)C)cc2O[C@@H]1CN(C)Cc1ccc(F)cc1`, the inhibition was 3.33%.

`Cc1noc(C)c1S(=O)(=O)N(C)C[C@H]1Oc2ccc(NC(=O)Nc3cccc4ccccc34)cc2CC(=O)N([C@@H](C)CO)C[C@H]1C`: the inhibition was -5.17%.

Take `C[C@H]1CN([C@@H](C)CO)C(=O)Cc2cc(NC(=O)Nc3ccc(C(F)(F)F)cc3)ccc2O[C@@H]1CN(C)S(=O)(=O)c1ccc(Cl)cc1`: the inhibition is 0.316%.
